The sample as a whole holds a higher share of hits than the screen did.
E coli RNAP: blocks E. coli RNA polymerase transcription. P0A8V2. fluorescence transcription assay. inhibition, %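 (tested at 10 µM)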. hit rate 0.2% among 62,000. AID 559; in the data active = inhibition above about 20%;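 also: 0% = enzyme without compound and 100% = no enzyme blank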
Target sequence (P0A8V2 whole entry, looked up): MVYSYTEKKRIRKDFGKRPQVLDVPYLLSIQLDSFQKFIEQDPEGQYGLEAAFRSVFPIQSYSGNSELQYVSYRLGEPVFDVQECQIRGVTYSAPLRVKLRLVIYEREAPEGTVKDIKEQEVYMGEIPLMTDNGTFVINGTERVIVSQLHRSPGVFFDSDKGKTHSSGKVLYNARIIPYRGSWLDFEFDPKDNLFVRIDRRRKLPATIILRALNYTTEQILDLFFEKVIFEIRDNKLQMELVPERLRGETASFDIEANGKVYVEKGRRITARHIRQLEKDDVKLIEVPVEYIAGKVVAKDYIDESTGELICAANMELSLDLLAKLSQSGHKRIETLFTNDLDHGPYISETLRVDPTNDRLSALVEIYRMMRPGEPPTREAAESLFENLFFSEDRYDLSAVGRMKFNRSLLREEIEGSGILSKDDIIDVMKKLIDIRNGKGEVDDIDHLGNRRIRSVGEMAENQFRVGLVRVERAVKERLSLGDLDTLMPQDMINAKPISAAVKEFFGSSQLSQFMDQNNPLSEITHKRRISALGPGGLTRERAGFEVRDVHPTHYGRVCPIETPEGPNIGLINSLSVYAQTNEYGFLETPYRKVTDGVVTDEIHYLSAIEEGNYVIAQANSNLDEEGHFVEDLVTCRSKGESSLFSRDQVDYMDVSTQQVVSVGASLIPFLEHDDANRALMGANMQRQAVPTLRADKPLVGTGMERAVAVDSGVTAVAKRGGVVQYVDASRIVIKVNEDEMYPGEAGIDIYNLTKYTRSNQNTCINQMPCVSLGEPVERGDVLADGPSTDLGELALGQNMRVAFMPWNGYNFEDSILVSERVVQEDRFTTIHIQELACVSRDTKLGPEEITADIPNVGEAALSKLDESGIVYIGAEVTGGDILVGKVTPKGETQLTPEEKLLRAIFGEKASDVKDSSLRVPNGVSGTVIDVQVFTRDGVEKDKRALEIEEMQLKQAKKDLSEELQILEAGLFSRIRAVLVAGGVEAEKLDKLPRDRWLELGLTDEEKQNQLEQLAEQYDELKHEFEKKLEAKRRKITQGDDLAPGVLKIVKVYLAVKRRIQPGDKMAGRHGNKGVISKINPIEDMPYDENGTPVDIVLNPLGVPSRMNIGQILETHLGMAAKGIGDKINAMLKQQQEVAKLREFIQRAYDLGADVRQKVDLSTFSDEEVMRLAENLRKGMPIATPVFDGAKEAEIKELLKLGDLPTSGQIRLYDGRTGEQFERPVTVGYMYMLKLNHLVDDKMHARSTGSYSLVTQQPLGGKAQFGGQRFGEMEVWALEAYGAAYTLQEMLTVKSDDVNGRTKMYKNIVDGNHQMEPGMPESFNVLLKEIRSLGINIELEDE
TNAP act mid DEA: activates human TNAP at intermediate phosphate acceptor concentration; 64,000 tested, under 10 active; purified TNAP, CDP-star luminescence, 100 mM DEA, 30 min; stronger effect = higher value; scale: 0 levamisole-inhibited, 1 vehicle-only enzyme; P05186; activation factor at 20 µM;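 active = activation factor of at least 2 at 20 µM, relative to controls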
PLAP act: activators of human placental alkaline phosphatase; P05187; purified PLAP enzyme, luminescent substrate read-out; stronger effect = higher value; activation fold at 20 µM; hit rate 1.2% among 96,000; AID 696; in the data active = activation fold above about 2
An asterisk follows results filed as active.

Screening Cc1csc(NC(=O)c2nc3nc(C)cc(C)n3n2)n1 returned E coli RNAP -3, TNAP act mid DEA 1 and PLAP act 2.1*.
`Cc1ccc(Cn2c3ccccc3c3cn[nH]c(=O)c32)cc1` gave E coli RNAP 74*, TNAP act mid DEA 0.9 and PLAP act 1.2.
For CC(NC(=O)CCSc1nc(-c2ccc3c(c2)OCO3)cc(C(F)(F)F)n1)c1ccccc1 (configuration not stated) the results were PLAP act 1.
For CC(C)N1CC(O)=C(c2nc3ccccc3[nH]2)C1=N the results were E coli RNAP 2, TNAP act mid DEA 1.4 and PLAP act 2.5*.
Screening CC1(C)C=Cc2c(c3ccccc3[nH]c2=O)O1 returned E coli RNAP 6, TNAP act mid DEA 0.9 and PLAP act 0.9.
For CS(=O)(=O)N(CC(=O)N1CCc2ccccc2C1)Cc1ccccc1 the results were PLAP act 2.2*.
For COc1ccc(C(=O)NNC(=O)CSc2nnc(COc3ccccc3)n2C)cc1 the results were PLAP act 2*.
Screening CCn1c(SCc2nc3sc(C(=O)O)c(C)c3c(=O)[nH]2)nc2ccccc21 returned PLAP act 2.3*.
`Cn1c(/C=N/n2cnnc2)nc2ccccc21` gave E coli RNAP 7, TNAP act mid DEA 0.8 and PLAP act 0.9.
Screening CNC(=S)NNC(=O)CCn1nc(C)c(Br)c1C returned PLAP act 2.1*.
Screening COc1cc(CNC2CCCCCC2)cc(OC)c1O returned E coli RNAP 3, TNAP act mid DEA 0.9 and PLAP act 1.
CCc1ccc(NC(=O)N(CCOC)C2CCN(C(C)=O)CC2)cc1 was read as PLAP act 1.
`COc1ccccc1OCc1ccc(C(=O)N2N=C(C(F)F)CC2(O)C(F)F)o1` (configuration not stated) gave PLAP act 1.6.
Cc1ccc2nc(SCC(=O)c3cc(C)n(C)c3C)[nH]c2c1 was read as PLAP act 1.1.
Cc1nnc(SCc2cc(=O)[nH]c(Nc3nc(C)c4ccccc4n3)n2)s1 was read as E coli RNAP 4 and TNAP act mid DEA 0.9.
`O=C(CSc1nnc(CNC(=O)c2ccccc2F)o1)c1ccccc1` gave E coli RNAP -2, TNAP act mid DEA 0.9 and PLAP act 1.2.
Screening COc1cc(Cc2nc3ccc(S(=O)(=O)N4CCOCC4)cc3[nH]2)cc(OC)c1OC returned PLAP act 1.6.
CN(c1ccc(C(=O)NCCc2ccccc2)cc1)S(C)(=O)=O was read as PLAP act 0.8.
For CCn1c(SCC(=O)Nc2ccc3c(c2)OCCO3)nnc1-c1ccco1 the results were E coli RNAP 4, TNAP act mid DEA 1 and PLAP act 0.8.
`Cn1c(-c2ccc(C=O)s2)nc2c3ccccc3c3ccccc3c21` gave PLAP act 1.4.
Screening O=C(Nc1ccc(Cl)cc1)NC1(C(=O)NCCCN2CCOCC2)CCCCC1 returned E coli RNAP 8, TNAP act mid DEA 0.9 and PLAP act 2.7*.
For CC(C)CCN1CC(O)=C(c2nc3ccccc3[nH]2)C1=N the results were PLAP act 1.4.
Screening Cc1ccc(C(C(=O)NC2CCCCC2)N2CCN(C(=O)c3ccco3)CC2)cc1 (configuration not stated) returned PLAP act 1.4.
COc1cc2nc(NCC3CCCO3)n3nc(-c4cccnc4)nc3c2cc1OC (configuration not stated) was read as E coli RNAP -7, TNAP act mid DEA 1 and PLAP act 2*.
`CCn1c(=O)cc(SCC(=O)NCc2ccccn2)c2ccccc21` gave E coli RNAP 4, TNAP act mid DEA 1 and PLAP act 1.
`O=c1oc2c3c4c(cc2cc1-c1nc2ccccc2[nH]1)CCCN4CCC3` gave E coli RNAP -28 and TNAP act mid DEA 1.1.
O=c1cc(-c2ccccc2)[nH]c2nc3ccccc3n12 was read as E coli RNAP -8, TNAP act mid DEA 0.7 and PLAP act 1.3.
COc1ccccc1CNC(=O)CN(c1ccc(C)cc1)S(=O)(=O)c1c(C)n[nH]c1C was read as E coli RNAP 2, TNAP act mid DEA 1 and PLAP act 1.8.
`c1ccc(-c2nnc(-c3ccccn3)nc2NC2CCCCC2)cc1` gave PLAP act 2.4*.
For CCc1nc2nc(C)cc(Nc3cccc(C(F)(F)F)c3)n2n1 the results were E coli RNAP 4, TNAP act mid DEA 1 and PLAP act 2.4*.
For Cc1ccc2c(C)nc(Nc3nc(CSc4nc5ccccc5[nH]4)cc(=O)[nH]3)nc2c1 the results were PLAP act 2.2*.
COc1ccc(C)cc1NC(=O)CN1CCN(c2ccccc2F)CC1 was read as E coli RNAP 1, TNAP act mid DEA 1 and PLAP act 1.4.
COc1ccccc1N1CCN(C2CCN(S(=O)(=O)c3ccc4ccccc4c3)CC2)CC1 was read as PLAP act 1.2.
For NC(=O)C(c1ccc(Cl)cc1Cl)c1ncc(C(F)(F)F)cc1Cl (configuration not stated) the results were PLAP act 0.7.
Cc1csc(NC(=O)c2nc(-c3ccccc3)n(-c3ccccc3)n2)n1 was read as E coli RNAP 1, TNAP act mid DEA 0.9 and PLAP act 2.8*.
`CCOC(=O)C1CCN(Cc2ccc(F)cc2)CC1` gave E coli RNAP -3 and TNAP act mid DEA 1.
For Cc1ccc(C(=O)NNC(=O)C2CCN(Cc3ccc(Cl)c(Cl)c3)CC2)cc1 the results were PLAP act 1.1.
Screening CCOC(=O)C1=C(N)OC2=C(C(=O)CC(C)(C)C2)C1c1ccccc1OCC#N (configuration not stated) returned E coli RNAP 9, TNAP act mid DEA 0.9 and PLAP act 1.
`CCOC(=O)c1[nH]cnc1C(=O)Nc1ccccn1` gave E coli RNAP 5, TNAP act mid DEA 1 and PLAP act 1.8.
For Cc1ccccc1-c1nc(CN2CCC(C(=O)NC3CCN(Cc4ccccc4)CC3)CC2)c(C)o1 the results were E coli RNAP 6 and TNAP act mid DEA 1.
Cc1ccc(-c2cc(C(=O)NCc3ccc4c(c3)OCO4)[nH]n2)c(O)c1C was read as TNAP act mid DEA 1 and PLAP act 1.6.
Screening Cc1cccc(OCC(=O)NNC(=O)CSc2ncc(C#N)c(N)n2)c1 returned PLAP act 2*.
Cc1ccc(Nc2c3c(nc4ncnn24)CCC3)cc1 was read as E coli RNAP 3, TNAP act mid DEA 1 and PLAP act 1.2.
Screening Cc1cc(Nc2ccc(C)c(F)c2)n2ncnc2n1 returned E coli RNAP 10, TNAP act mid DEA 0.9 and PLAP act 1.9.
`O=c1oc2c(CN3CCCCC3)c(O)ccc2cc1-c1nc2ccccc2[nH]1` gave E coli RNAP -34, TNAP act mid DEA 1.3 and PLAP act 2.2*.
C=C(C)Cn1c(SCCCO)nc2c1c(=O)[nH]c(=O)n2C was read as E coli RNAP 1, TNAP act mid DEA 0.8 and PLAP act 0.9.
Screening Cc1occc1-c1nnc(SCC(=O)N2CCN(c3ccccc3F)CC2)n1C returned E coli RNAP 2 and TNAP act mid DEA 1.
Screening O=C(NCc1ccccc1F)C1CCCN1C(=O)NCc1ccccc1 (configuration not stated) returned E coli RNAP 8, TNAP act mid DEA 0.9 and PLAP act 0.8.

Screening results as filed in PubChem.
